The record followed here is PubChem BioAssay (Tox21).

A short description of assay [1]: qHTS assay to identify small molecule antagonists of the retinoid acid receptor (RAR) signaling pathway - cell viability counter screen (AID 1159551). Also: nearly all actives have a fitted effect of over 35% in size. The essentials: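 C3RL4 RARE-luciferase line; cpds + retinol 1 uM final, 6 h, 37 C/5% CO2; CellTiter-Glo ATP luminescence, 30 min RT.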
Background: Quantitative high-throughput screening tests each substance at several concentrations.

Assay [2] can be described thus: qHTS assay to identify small molecule antagonists of the retinoic acid receptor (RAR) signaling pathway (AID 1159552; also: nearly all actives have a fitted effect of over 50% in size; also: potency is read from the fitted curve at half-maximal effect). The method in brief:
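Cells of the C3RL4 line were seeded, incubated overnight, then dosed with compounds in DMSO followed immediately by retinol (1 uM final). Six hours later luciferase detection reagent went in; signal was measured after 30 min at RT.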

Assay [3] is described as follows: qHTS assay to identify small molecule agonists of the retinoic acid receptor (RAR) signaling pathway (AID 1159553). Also: potency is read from the fitted curve at half-maximal effect. The essentials: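 RARE-luc C3RL4 cells; overnight attachment 37 C/5% CO2; compound (DMSO) 6 hr; luciferase reagent, 30 min RT; luminescence read-out.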
Assay [4] in a line: qHTS assay to identify small molecule antagonists of the estrogen related receptor (ERR) signaling pathway - cell viability counter screen (AID 1224818). Also: series mostly up to about 46 µM. The method in brief:
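Fluorescence from CellTiter-Fluor, read 30 min after reagent addition at 37 C, measured viability of ERR cells exposed to compounds for 17.5 h. Cells had settled 6 h before dosing.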

Assay [5] in a line: qHTS assay to identify small molecule agonists of the estrogen related receptor (ERR) signaling pathway (AID 1224820). The method in brief:
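An ERR cell line provided by NTP was seeded at 2,000 cells per well and allowed to settle for 6 h before compounds in DMSO were added. After 18 h at 37 C, luciferase activity was measured by One-Glo luminescence.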

For assay [6], the system named is estrogen-related receptor alpha (ERRalpha) with PGC-1alpha coactivator, human. The assay can be described thus: qHTS assay to identify small molecule antagonists of the estrogen related receptor signaling pathway with the pleiotropic PPARgamma coactivator (PGC) (AID 1224821; calls by dose curve;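 also: series mostly up to about 46 µM; lower luminescence signal means antagonism of PGC/ERR signalling; nearly all actives have a fitted effect of over 50% in size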). The essentials: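 A PGC/ERR cell line supplied by NTP is seeded, allowed 6 h at 37 C, and treated with test compounds in DMSO for 18 h. Signal is then measured as luciferase luminescence using One-Glo.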

Assay [7] is described as follows: qHTS assay to identify small molecule antagonists of the estrogen related receptor signaling pathway with the pleiotropic PPARgamma coactivator (PGC) cell viability counter screen (AID 1224822; also: potency is read from the fitted curve at half-maximal effect). The method in brief:
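Fluorescence read-out of CellTiter-Fluor after 30 min at 37 C; PGC/ERR cells, 2,000 per well, had been exposed to DMSO-dissolved compounds for 17.5 h following a 6 h pre-incubation.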

A short description of assay [8]: qHTS assay to identify small molecule agonists of the estrogen related receptor signaling pathway with the pleiotropic PPARgamma coactivator (PGC) (AID 1224823). The method in brief: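 Compounds dissolved in DMSO are added by pin tool to PGC/ERR cells that have settled for 6 h, and incubation continues 18 h at 37 C. Reporter output is measured as One-Glo luminescence.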

Assay [9] in a line: qHTS assay to identify small molecule antagonists of the estrogen related receptor (ERR) signaling pathway (AID 1224819;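 also: luminescence from an ERR-driven luciferase reporter measured with One-Glo reagent; series mostly up to about 46 µM; nearly all actives have a fitted effect of over 50% in size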). The method in brief:
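Luminescence readout (One-Glo, 30 min, RT) of ERR cell line after 18 h compound exposure at 37 C; cells seeded 2,000/well, pre-incubated 6 h, compounds pinned from DMSO stocks.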

Inconclusive results are not listed. Calls of active or inactive are those of the source. Unless noted, calls follow the shape of the dose curve; as a rule, active = well fitted curve in the direction sought with a large enough effect in the repeat runs; inconclusive = weak or mixed curves; inactive = no such curve, though single readings can be large; an effect the other way counts as inactive or inconclusive.

Take `COP(=S)(OC)Oc1cc(Cl)c(Br)cc1Cl`: the Potency entry in [1] and in assay [2] was “inactive” in each case.

For `COc1cccc(C(=O)CCN[C@@H](C)[C@H](O)c2ccccc2)c1`, in assay [2], the Potency was 26.6 µM (active). Also, in assay [3], the Potency entry was “inactive”.

Take `N#Cc1ccc(O)cc1`: the Potency entry in assay [1] and in assay [2] was “inactive” each time.

On to `FC(F)(F)c1cccc(C2=CCN(CCc3ccc4ccccc4c3)CC2)c1`, for which the Potency entry in [1] and in assay [3] was “inactive” each time.

On to `CC(C)(O)c1cnn2c(-c3ccc(F)c(-c4c(F)cccc4C#N)c3)cnc2n1`, for which the Potency entry in [1] and in assay [3] was “inactive” each time.

Take `O=C(Nc1ccc2[nH]ccc2c1)c1cc2cc(F)ccc2n1Cc1cccc(F)c1`: the Potency entry in assay [1] and in [3] was “inactive” each time.

On to `Cc1cc(C(F)(C(F)(F)F)C(F)(F)F)ccc1NC(=O)c1cccc(I)c1C(=O)NC(C)(C)CS(C)(=O)=O`, for which the Potency result in assay [1], in assay [2] and in assay [3] was “inactive” each time.

In the case of `BrC(Br)C(Br)(Br)Br`, in assay [1], the Potency entry is “inactive”. Further, in assay [2], the Potency is 30.8 µM (active).

For `Clc1ccc(-c2ccc(Cl)c(Cl)c2Cl)c(Cl)c1Cl`, the Potency entry in assay [1] and in assay [2] was “inactive” each time.

For `Nc1ccc(Sc2ccc(N)cc2)cc1`, the Potency result in [1], in assay [2], in assay [6] and in [7] was “inactive” throughout. Moreover, the molecule was called inactive in [4], in assay [5] and in assay [8].

For the molecule `O=C(O)COc1nc(Cl)c(Cl)cc1Cl`, the Potency result in assay [1], in assay [2], in assay [3] and in assay [7] was “inactive” each time. In addition, the result in assay [4] was inactive.

Turning to `CN(C)c1ccc(N=Nc2ccccc2)cc1`, the Potency result in [1] and in assay [2] was “inactive” throughout. Moreover, in [3], the Potency is 0.097 µM (active).

Take `CC(C)(C)c1cc([N+](=O)[O-])cc(C(C)(C)C)c1O`: the Potency result in assay [1] is “inactive”. Further, the Potency in [2] was 15.4 µM (active).

In the case of `CCCCCCCCCCCCCCC(Br)C(=O)O` (stereo unspecified), the Potency result in assay [2] and in [3] was “inactive” throughout.

As for `CCCCCCCCc1ccc(O)cc1`, the Potency result in assay [2] is “inactive”. For the same molecule, the Potency in assay [7] was 52.4 µM (active).

Turning to `C[C@@H]1O[C@@H](O[C@@H]2C=C3CC[C@@H]4[C@H](CC[C@]5(C)[C@@H](c6ccc(=O)oc6)CC[C@]45O)[C@@]3(C)CC2)[C@H](O)[C@H](O)[C@H]1O`, the Potency result in [1] and in assay [3] was “inactive” in each case.

In the case of `N#Cc1c(-c2ccc(Cl)cc2)[nH]c(C(F)(F)F)c1Br`, in [2], the Potency was 0.545 µM (active).

Take `O=[N+]([O-])c1c2ccccc2cc2ccccc12`: the Potency result in assay [1], in assay [2], in assay [9], in assay [6] and in assay [7] was “inactive” in each case. In addition, the Potency in assay [3] is 19.1 µM (active). Also, the outcome in assay [4], in assay [5] and in assay [8] was inactive.

`CCOC(=O)OC1=C(c2cc(C)ccc2C)C(=O)NC12CCC(OC)CC2` (stereo unspecified): the Potency result in assay [1] and in assay [3] was “inactive” throughout. In addition, the Potency in [2] is 43.2 µM (active).

With `CC(=O)O[C@H]1CC[C@@]2(C)C(=CC[C@@H]3[C@@H]2CC[C@]2(C)C(=O)CC[C@@H]32)C1`, in assay [2], the Potency entry is “inactive”.

For `O=C1c2ccccc2C(=O)C1C(=O)C(c1ccccc1)c1ccc(Cl)cc1` (stereo unspecified), the Potency entry in assay [1], in [2] and in assay [3] was “inactive” in each case.

Turning to `O=c1oc2ccccc2c(O)c1Cc1c(O)c2ccccc2oc1=O`, the Potency entry in assay [1], in [2] and in assay [3] was “inactive” in each case.

For the molecule `CCCOCC(=Nc1ccc(Cl)cc1C(F)(F)F)n1ccnc1`, the Potency entry in [3] is “inactive”.

Take `O=[N+]([O-])c1ccc2ccc3cccc4ccc1c2c34`: the Potency result in assay [1] and in [2] was “inactive” throughout.

With `C[C@@H]1O[C@@H](O[C@H]2C[C@@H](O)[C@]3(CO)[C@H]4[C@H](O)C[C@]5(C)[C@@H](C6=CC(=O)OC6)CC[C@]5(O)[C@@H]4CC[C@]3(O)C2)[C@H](O)[C@H](O)[C@H]1O`, the Potency result in assay [1] is “inactive”. The call in assay [4] was inactive.

For `CC(C)(C)C(O)/C(=C\c1ccc(Cl)cc1Cl)n1cncn1` (stereo unspecified), in assay [2], the Potency was 58.7 µM (active).

For `CC1(c2ccc(Oc3ccccc3)cc2)OC(=O)N(Nc2ccccc2)C1=O` (stereo unspecified), the Potency in assay [2] was 27.5 µM (active).

As to `CC(C)(C)c1ccc(CSc2cnn(C(C)(C)C)c(=O)c2Cl)cc1`, the Potency entry in [1], in assay [2] and in assay [3] was “inactive” in each case.

As for `CN(C)CCc1c[nH]c2ccc(O)cc12`, the Potency entry in assay [1] and in assay [2] was “inactive” in each case.

Consider `CC(C)Oc1cccc(NC(=O)c2ccccc2C(F)(F)F)c1`, for which the Potency result in assay [1], in assay [3] and in [7] was “inactive” each time. In addition, the outcome in assay [4], in assay [5] and in assay [8] was inactive.

Take `c1ccc2c(c1)OCC(C1=NCCN1)O2` (stereo unspecified): the Potency entry in [7] was “inactive”.
